The target in experiment [1] is Lysosomal acid glucosylceramidase (Homo sapiens) (UniProt P04062). Kind of experiment: Glucocerebrosidase-p2 (AID 348; in the data active means potency below about 10 µM; further: potency means the concentration at half of the fitted maximal effect). The settings on record: purified GBA, blue fluorogenic substrate, 40 min. The method in brief:
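Normal human glucocerebrosidase (0.2 nM) with blue fluorogenic substrate (80 uM final) in citrate/phosphate pH 5.9 with 10mM sodium taurocholate, 0.01% tween-20; 40 min RT, NaOH/glycine stop; fluorescence Ex 365/Em 440; AC50 from a titration from 0.6 nM upwards.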

Experiment [2] can be described thus: AP1 Signaling Pathway (AID 357; active means well fitted curve in either direction with a large enough effect, not every such curve was filed as active;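 further: ME-180 reporter cells stimulated with EGF at its EC50 level; on the % scale 0 is the no-effect control and ±100 the full control effect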). The settings on record: ME-180 AP-1-bla reporter, EGF-induced, beta-lactamase ratio, 5 h; at 7.69 µM (top of the series) unless noted. Summed up: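 Beta-lactamase reporter under AP-1 response element, ME-180 background. Stimulus: EC50 EGF. Compound exposure 5 h, 37 °C. Detection: CCF4, 2.5 h RT, 460/530 nm. Values: AC50 from titration.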

Experiment [3] deals with Cytochrome P450 1A2 (Homo sapiens) (UniProt P05177). Kind of experiment: p450-cyp1a2 (AID 410; calls by dose curve; further: potency means the concentration at half of the fitted maximal effect). The settings on record: recombinant CYP1A2, luciferin-ME demethylation, luminescence; series mostly up to 57 µM. Summed up:
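20nM CYP1A2, 100uM Luciferin-ME (=Km), 100mM KPO4; cpd 10 min RT; +NADPH regen, 60 min RT; stop/detect 20 min; luminescence. Normalized to furafylline 57 uM = full inhibition.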

A short description of experiment [4]: NFAT Signaling Pathway (AID 444; active means well fitted curve in either direction with a large enough effect, not every such curve was filed as active;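 further: carbachol stimulus at about its EC50 of 1 µM final; on the % scale 0 is the no-effect control and ±100 the full control effect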). The following applies: Jurkat NFAT-bla M1, carbachol, beta-lactamase ratio, 5 h; at 7.69 µM (top of the series) unless noted. Summed up: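 Jurkat cells carrying an NFAT-driven β-lactamase reporter and co-transfected muscarinic M1 receptor were treated with compound plus carbachol (1 uM final, an EC50 level) for 5 h at 37 °C. CCF4 loading followed for 1 h at RT; 460/530 nm ratio gave %activity.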

A short description of experiment [5]: Stat Signaling Pathway (AID 446; active means well fitted curve in either direction with a large enough effect, not every such curve was filed as active;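 further: ME-180 cervical cancer cells given 40 pM IL-6 alongside compound; SIE-controlled beta-lactamase reporter measured as 460/530 nm FRET emission ratio; on the % scale 0 is the no-effect control and ±100 the full control effect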). The settings on record: ME-180 (cervical carcinoma) SIE beta-lactamase reporter, IL-6 stimulated, 5 h; at 7.69 µM (top of the series) unless noted. Summed up:
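Normalization used AC90 stimulation (300 pM IL-6) and AC90 inhibition (125 nM pan-JAK inhibitor at 40 pM IL-6). The underlying signal is SIE-driven beta-lactamase in ME-180 cells after 5 h IL-6 exposure with compound.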

The target in experiment [6] is Glucocorticoid receptor (Homo sapiens) (UniProt P04150). Kind of experiment: GR-GFP Redistribution (AID 450;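 active means compounds whose dose series gives a full or clear partial fitted curve of increased nuclear translocation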; further: potency means the concentration at half of the fitted maximal effect). The following applies: U2OS GR-GFP nuclear translocation, laser cytometry, 2 h.
Experiment [7] has the same target. The experiment in a line: GR-EFC Redistribution (AID 451; calls by dose curve; further: potency means the concentration at half of the fitted maximal effect). The following applies: CHO-K1 GR-EFC translocation, beta-gal luminescence, 2 h. The method in brief: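 CHO-K1 cells stably expressing nuclear-localized β-gal enzyme acceptor and GR fused C-terminally to the enzyme donor fragment; ligand-driven nuclear translocation restores β-gal by complementation. Compounds titrated up to 46 uM final, 2 h at 37 °C; luminescence read.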

The target of experiment [8] is Mitogen-activated protein kinase 10 (Mus musculus) (UniProt Q61831). The experiment in a line: JNK3 AlphaScreen Assay (AID 530; active means well fitted curve in either direction with a large enough effect, not every such curve was filed as active;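 further: kinase came from lysate of stimulated human HepG2 cells; signal reports phosphorylation of biotinylated GST-cJun 1-79 at Ser73 with 10 µM ATP; on the % scale 0 is the no-effect control and ±100 the full control effect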). The settings on record: JNK3 lysate, c-Jun phosphorylation; series mostly up to 57.1 µM. Summed up:
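Biotinylated GST-cJun(1-79) served as substrate for JNK3 in HepG2 lysates stimulated with IL-1beta and TNF-alpha. ATP was 10 uM final, pH 7.6. Ser73 phosphorylation was quantified by AlphaScreen (680 nm excitation).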

Experiment [9] addresses Cytochrome P450 3A4 (Homo sapiens) (UniProt P08684). Kind of experiment: qHTS Assay for Activators of Cytochrome P450 3A4 (AID 885). Further: nearly all actives have a fitted effect of over 65% in size. The following applies: recombinant CYP3A4, Luciferin-PPXE luminescence, 60 min; series mostly up to 57.1 µM. The method in brief: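 Human CYP3A4 dealkylates Luciferin-PPXE to luciferin, which luciferase detection converts to light. Substrate was at its KM (25uM), buffer 200mM KPO4, reaction 60 min at RT.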

For experiment [10], the target named is Cytochrome P450 2C19 (Homo sapiens) (UniProt P33261). Kind of experiment: qHTS Assay for Inhibitors and Substrates of Cytochrome P450 2C19 (AID 899). Further: potency means the concentration at half of the fitted maximal effect; nearly all actives have a fitted effect of over 60% in size. The following applies: recombinant CYP2C19, luciferin-H EGE luminescence; series mostly up to 57.1 µM. The method in brief: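 In 50mM KPO4, the reaction held 5nM enzyme and KM-level (10uM) Luciferin-H EGE; it ran 60 min at 37C after NADPH regeneration and a 10 min compound preincubation. Luminescence values were scaled to 57uM ketoconazole as complete inhibition.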

Experiment [11] has as its target Dual specificity protein kinase CLK4 (Homo sapiens) (UniProt Q9HAZ1). The experiment in a line: qHTS Assay for Inhibitors of CDC-like Kinase 4 (Kinase-Glo Assay) (AID 1770). Further: nearly all actives have a fitted effect of over 65% in size. Further: potency means the concentration at half of the fitted maximal effect. The settings on record: recombinant Clk4, Kinase-Glo ATP depletion luminescence; series mostly up to 66.7 µM. The method in brief:
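Luminescent ATP-depletion read-out (Kinase-Glo) after 4.5 h room-temperature reaction of Clk4 (25 nM final) with RS peptide (100 uM) and ATP (1 uM), pH 7.5 Tris buffer with MgCl2 and DTT.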

For experiment [12] the target is unchanged. The experiment in a line: qHTS Assay for Inhibitors of CDC-like Kinase 4 (ADP-Glo Assay) (AID 1771). Further: nearly all actives have a fitted effect of over 70% in size. Further: potency means the concentration at half of the fitted maximal effect. The following applies: recombinant CLK4, ADP-Glo luminescence; series mostly up to 80 µM. Summed up:
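25 nM Clk4, 100 uM RS peptide, 1 uM ATP (final); 2 mM MgCl2, 0.5 mM EGTA, 2.5 mM DTT, 0.01% Triton X-100; 1 hr RT. ADP-Glo readout: ATP depletion 45 min, conversion/luciferase 30 min, luminescence.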

For experiment [13] the target is unchanged. The experiment in a line: qHTS Assay for Inhibitors of CDC-like Kinase 4 (ADP-FP Assay) (AID 1795). Further: nearly all actives have a fitted effect of over 60% in size. Further: potency means the concentration at half of the fitted maximal effect. The following applies: Transcreener ADP fluorescence polarization; series mostly up to 50 µM. The method in brief:
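Kinase activity was measured as ADP production using Transcreener orange tracer (4 nM) and ADP antibody (1 ug/mL) fluorescence polarization, with ADP calculated from a calibration curve. The 1 h reaction contained 6.25 nM Clk4, 1 uM ATP and 100 uM RS peptide at pH 7.5 with Mg2+.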

The target in experiment [14] is Ubiquitin carboxyl-terminal hydrolase 1 (Homo sapiens) (UniProt O94782). Kind of experiment: Inhibitors of USP1/UAF1: Pilot qHTS (AID 504865).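 Further: rhodamine fluorescence freed from ubiquitin-rhodamine substrate followed over time; top concentration of the series differs between compounds; on the % scale 0 is the no-effect control and ±100 the full control effect; nearly all actives have a fitted effect of over 35% in size.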 The settings on record: purified USP1/UAF1, Ub-rhodamine cleavage fluorescence; series mostly up to 54.9 µM. Summed up:
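Deubiquitinase activity followed as kinetic rhodamine fluorescence release from 150 nM Ub-Rho. 1 nM USP1/UAF1 with compound, after 15 min room-temperature preincubation, in HEPES pH 7.8 buffer containing TCEP, EDTA, BSA and Tween-20.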

The nature of experiment [15]: Primary qHTS for small molecule stabilizers of the endoplasmic reticulum resident proteome: Secreted ER Calcium Modulated Protein (SERCaMP) assay (AID 1508630). Further: on the % scale 0 is the no-effect control and ±100 the full control effect. The following applies: SH-SY5Y GLuc-SERCaMP (Gaussia luciferase released on ER calcium loss) secretion, thapsigargin, luminescence; series mostly up to 38.4 µM. The method in brief: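 The SH-SY5Y reporter protocol was run at 3 concentrations up to 38.3 uM (primary) or 11 concentrations (follow-up): 16 h compound, 100 nM thapsigargin for 4 h, then extracellular luciferase luminescence.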

The target in experiment [16] is 3',5'-cyclic-AMP phosphodiesterase 4B (Homo sapiens) (UniProt Q07343). Kind of experiment: qHTS Assay for Inhibitors of PDE-IV (AID 607; active means well fitted activation curve with a large enough effect in the main read-out, with a control signal flat, not every such curve was filed as active; further: % of control where 0% means no effect). The following applies: HEK293 ACTOne CNG channel cells, membrane potential fluorescence; series mostly up to 22.9 µM. The method in brief:
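HEK293 ACTOne cells with CNG channel (1000/well), endogenous PDE4; membrane potential dye, compounds up to 22.9 uM final. Fluorescence Ex 535/Em 590; RO 20-1724 (100 uM final) as reference.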

In experiment [17] the target is Cytochrome P450 3A4 (Homo sapiens) (UniProt P08684). The experiment in a line: qHTS Assay for Inhibitors and Substrates of Cytochrome P450 3A4 (AID 884). Further: potency means the concentration at half of the fitted maximal effect; nearly all actives have a fitted effect of over 50% in size. The following applies: recombinant CYP3A4, Luciferin-PPXE luminescence; series mostly up to 57.1 µM. The method in brief: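 Luminescent readout of luciferin produced by CYP3A4 (20 nM) dealkylation of Luciferin-PPXE, 25 uM (its KM). NADPH-driven reaction ran 60 min at RT after 10 min compound preincubation; data scaled to 57 uM ketoconazole as 100% inhibition.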

Values without a mark were called inactive. Inconclusive results are not listed. Activity calls are given as the source filed them. Unless noted, the call rests on the fitted dose curve; in most records, active means well fitted curve in the direction sought with a large enough effect; inconclusive means small, poorly fitted or top-dose-only effect, or another doubt; inactive means no such curve, though single readings can be large; an effect the other way counts as inactive or inconclusive. A value given as a limit tells only on which side of the number the result lay.

The source of these data is PubChem BioAssay (NCATS).

Sequence of Dual specificity protein kinase CLK4 (Homo sapiens) (Q9HAZ1 whole entry, looked up): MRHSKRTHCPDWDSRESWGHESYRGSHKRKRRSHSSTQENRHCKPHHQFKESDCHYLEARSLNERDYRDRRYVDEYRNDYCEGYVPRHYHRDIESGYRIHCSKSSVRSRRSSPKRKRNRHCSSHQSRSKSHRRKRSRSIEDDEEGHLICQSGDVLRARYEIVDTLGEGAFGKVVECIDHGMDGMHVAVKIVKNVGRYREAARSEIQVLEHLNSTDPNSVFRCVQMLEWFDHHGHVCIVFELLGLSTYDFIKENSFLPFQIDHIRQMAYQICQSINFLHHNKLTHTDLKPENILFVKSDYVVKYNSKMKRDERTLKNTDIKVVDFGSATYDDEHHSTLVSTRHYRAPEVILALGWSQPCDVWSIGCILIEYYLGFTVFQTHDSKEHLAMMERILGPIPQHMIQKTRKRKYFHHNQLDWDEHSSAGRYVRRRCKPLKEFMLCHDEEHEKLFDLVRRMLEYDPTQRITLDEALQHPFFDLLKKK
Sequence of Ubiquitin carboxyl-terminal hydrolase 1 (Homo sapiens) (O94782 whole entry, looked up): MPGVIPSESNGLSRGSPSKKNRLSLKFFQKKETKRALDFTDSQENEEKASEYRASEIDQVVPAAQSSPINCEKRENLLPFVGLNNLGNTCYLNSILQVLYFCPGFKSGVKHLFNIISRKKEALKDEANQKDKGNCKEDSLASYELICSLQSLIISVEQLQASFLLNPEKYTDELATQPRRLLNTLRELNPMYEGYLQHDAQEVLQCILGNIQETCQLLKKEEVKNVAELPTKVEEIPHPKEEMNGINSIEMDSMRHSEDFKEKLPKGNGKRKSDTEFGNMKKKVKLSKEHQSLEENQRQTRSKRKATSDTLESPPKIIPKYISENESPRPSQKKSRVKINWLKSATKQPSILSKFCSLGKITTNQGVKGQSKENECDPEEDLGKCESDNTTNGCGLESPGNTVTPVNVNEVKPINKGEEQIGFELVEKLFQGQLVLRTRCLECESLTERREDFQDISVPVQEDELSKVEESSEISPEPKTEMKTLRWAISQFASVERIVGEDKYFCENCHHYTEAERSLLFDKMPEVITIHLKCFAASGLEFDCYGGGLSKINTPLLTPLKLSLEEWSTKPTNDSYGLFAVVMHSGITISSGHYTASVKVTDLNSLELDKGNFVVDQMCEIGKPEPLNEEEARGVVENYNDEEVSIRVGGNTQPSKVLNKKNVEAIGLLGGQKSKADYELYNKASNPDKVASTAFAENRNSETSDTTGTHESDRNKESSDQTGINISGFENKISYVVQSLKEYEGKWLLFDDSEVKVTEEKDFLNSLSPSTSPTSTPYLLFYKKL
Sequence of Glucocorticoid receptor (Homo sapiens) (P04150 whole entry, looked up, the tested form may be a part): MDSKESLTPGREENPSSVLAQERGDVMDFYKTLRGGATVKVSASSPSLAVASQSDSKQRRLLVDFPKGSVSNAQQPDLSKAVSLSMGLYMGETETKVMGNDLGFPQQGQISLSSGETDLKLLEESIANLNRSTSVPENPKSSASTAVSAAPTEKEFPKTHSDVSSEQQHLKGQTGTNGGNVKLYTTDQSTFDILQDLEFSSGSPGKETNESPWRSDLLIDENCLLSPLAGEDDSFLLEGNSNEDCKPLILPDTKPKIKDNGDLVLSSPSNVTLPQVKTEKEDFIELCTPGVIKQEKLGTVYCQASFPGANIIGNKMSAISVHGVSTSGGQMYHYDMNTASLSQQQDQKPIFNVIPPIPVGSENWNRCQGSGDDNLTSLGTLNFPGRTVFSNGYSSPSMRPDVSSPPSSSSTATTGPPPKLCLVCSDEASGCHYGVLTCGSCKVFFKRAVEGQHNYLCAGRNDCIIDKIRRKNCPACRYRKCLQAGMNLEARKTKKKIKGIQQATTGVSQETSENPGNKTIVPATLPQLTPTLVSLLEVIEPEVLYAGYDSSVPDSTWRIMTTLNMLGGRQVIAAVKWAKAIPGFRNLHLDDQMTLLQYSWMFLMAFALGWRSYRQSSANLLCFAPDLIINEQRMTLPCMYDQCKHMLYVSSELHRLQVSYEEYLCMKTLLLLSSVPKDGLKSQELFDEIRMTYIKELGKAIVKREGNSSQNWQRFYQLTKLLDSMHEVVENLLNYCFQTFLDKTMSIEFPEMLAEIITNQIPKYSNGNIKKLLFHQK
Sequence of Lysosomal acid glucosylceramidase (Homo sapiens) (P04062 whole entry, looked up): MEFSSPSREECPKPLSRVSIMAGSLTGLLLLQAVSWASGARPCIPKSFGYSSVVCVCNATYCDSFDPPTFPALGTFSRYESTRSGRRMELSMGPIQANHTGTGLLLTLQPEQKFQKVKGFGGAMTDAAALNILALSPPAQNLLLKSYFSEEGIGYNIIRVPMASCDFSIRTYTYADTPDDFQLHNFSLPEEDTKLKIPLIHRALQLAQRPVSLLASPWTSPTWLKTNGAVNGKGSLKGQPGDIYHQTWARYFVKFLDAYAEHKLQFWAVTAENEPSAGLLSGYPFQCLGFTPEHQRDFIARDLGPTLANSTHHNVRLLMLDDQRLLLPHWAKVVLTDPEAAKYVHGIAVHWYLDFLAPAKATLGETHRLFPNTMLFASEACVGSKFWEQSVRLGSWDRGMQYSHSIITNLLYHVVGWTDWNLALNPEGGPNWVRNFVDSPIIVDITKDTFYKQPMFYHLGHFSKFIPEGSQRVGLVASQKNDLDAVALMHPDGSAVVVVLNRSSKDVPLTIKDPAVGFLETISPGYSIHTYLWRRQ
Sequence of Cytochrome P450 3A4 (Homo sapiens) (P08684 whole entry, looked up): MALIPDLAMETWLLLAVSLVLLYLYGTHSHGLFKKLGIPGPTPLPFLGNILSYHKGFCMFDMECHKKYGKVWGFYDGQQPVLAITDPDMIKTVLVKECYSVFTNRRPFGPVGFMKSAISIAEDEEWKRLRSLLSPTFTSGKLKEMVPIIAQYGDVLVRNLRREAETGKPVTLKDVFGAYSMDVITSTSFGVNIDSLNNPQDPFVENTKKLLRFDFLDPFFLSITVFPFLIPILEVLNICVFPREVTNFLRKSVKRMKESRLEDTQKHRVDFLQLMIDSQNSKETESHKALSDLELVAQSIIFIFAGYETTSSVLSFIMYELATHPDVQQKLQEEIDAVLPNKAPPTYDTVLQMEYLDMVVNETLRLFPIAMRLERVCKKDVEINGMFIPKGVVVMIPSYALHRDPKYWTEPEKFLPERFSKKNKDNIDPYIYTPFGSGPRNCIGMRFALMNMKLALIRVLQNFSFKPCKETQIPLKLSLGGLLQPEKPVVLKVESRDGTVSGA
Sequence of Cytochrome P450 1A2 (Homo sapiens) (P05177 whole entry, looked up): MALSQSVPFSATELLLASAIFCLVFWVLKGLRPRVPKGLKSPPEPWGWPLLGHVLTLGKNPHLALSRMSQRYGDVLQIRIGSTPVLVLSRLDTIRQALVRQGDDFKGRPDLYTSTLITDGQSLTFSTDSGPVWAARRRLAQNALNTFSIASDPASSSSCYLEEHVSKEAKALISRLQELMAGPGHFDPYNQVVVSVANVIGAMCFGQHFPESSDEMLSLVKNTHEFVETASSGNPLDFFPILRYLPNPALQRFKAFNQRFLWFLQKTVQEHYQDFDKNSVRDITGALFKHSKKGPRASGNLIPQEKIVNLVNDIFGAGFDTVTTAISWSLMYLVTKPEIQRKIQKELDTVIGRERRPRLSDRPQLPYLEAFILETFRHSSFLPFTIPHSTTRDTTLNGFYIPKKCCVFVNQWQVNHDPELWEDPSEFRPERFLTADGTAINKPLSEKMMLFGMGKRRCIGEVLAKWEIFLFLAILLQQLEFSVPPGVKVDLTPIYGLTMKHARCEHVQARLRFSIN
Sequence of Cytochrome P450 2C19 (Homo sapiens) (P33261 whole entry, looked up): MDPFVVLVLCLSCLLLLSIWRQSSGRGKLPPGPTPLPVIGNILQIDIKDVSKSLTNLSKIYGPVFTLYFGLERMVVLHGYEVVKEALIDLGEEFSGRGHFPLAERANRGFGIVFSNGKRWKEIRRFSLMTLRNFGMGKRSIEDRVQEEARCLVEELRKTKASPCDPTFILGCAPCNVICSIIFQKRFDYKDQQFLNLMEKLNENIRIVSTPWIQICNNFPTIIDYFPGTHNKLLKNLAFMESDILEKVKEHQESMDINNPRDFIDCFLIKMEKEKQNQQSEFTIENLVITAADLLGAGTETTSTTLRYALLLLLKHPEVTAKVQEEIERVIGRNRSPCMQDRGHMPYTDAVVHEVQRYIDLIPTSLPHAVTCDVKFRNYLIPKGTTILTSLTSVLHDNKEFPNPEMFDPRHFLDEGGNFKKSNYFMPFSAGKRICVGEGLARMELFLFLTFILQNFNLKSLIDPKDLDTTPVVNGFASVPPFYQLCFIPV
Sequence of 3',5'-cyclic-AMP phosphodiesterase 4B (Homo sapiens) (Q07343 whole entry, looked up): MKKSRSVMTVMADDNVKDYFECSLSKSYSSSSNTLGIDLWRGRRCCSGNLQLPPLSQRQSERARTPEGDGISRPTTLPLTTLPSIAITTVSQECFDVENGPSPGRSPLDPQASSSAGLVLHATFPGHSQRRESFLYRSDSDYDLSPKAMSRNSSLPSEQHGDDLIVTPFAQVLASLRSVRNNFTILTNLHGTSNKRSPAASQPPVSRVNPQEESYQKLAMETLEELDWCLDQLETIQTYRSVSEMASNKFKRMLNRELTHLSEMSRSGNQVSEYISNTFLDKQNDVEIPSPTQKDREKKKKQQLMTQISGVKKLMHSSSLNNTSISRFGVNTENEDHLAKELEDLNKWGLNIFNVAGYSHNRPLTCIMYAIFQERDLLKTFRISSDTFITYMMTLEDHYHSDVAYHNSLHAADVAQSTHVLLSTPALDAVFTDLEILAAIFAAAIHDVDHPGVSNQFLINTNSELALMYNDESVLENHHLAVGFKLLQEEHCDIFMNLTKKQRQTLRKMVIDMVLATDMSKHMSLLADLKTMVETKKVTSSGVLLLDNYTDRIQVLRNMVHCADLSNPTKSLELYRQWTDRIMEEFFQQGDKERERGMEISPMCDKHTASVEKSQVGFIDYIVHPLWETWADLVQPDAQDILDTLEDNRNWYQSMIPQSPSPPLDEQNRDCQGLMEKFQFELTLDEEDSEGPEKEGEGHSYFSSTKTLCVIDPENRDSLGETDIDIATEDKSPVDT

As for `N#Cc1cccc(-c2nccc(NCc3cccs3)n2)c1`, the Potency is greater than 11.4 µM in experiment [1]; 0.251 µM (active) in [3]; greater than 46 µM in experiment [6]; greater than 46 µM in experiment [7]; 3.98 µM (active) in experiment [10]; 7.08 µM (active) in experiment [11]. Also, the values for the Potency in experiment [12] and in experiment [13] were 6.31 µM (active) and 8.91 µM (active), respectively. Moreover, the activity change, negative = inhibition was -27.8% in [2] and 11.9% in [4]. The activity, negative = inhibition in [5] was -14.7%. The Potency result in [8], in [9] and in experiment [14] was “inactive” each time. In experiment [15], the outcome was inactive.
With `COc1cccc(Cn2c(=O)cnc3cnc(OCc4ccccc4)nc32)c1`, the Potency was greater than 11.4 µM in experiment [1], 12.6 µM (active) in experiment [3], greater than 9.22 µM in experiment [6] and greater than 46 µM in experiment [7]. Further, the activity change, negative = inhibition in [2] is -24.3%; in [4], -4.5%. Moreover, the activity, negative = inhibition in experiment [5] is -13.2%. The Potency entry in experiment [8], in [9], in [11], in experiment [12], in experiment [13] and in experiment [14] was “inactive” throughout. Besides, the result in [15] was inactive.
`CS(=O)(=O)Nc1cccc(-c2cc(NCc3cccs3)ncn2)c1`: the Potency in [1] was greater than 11.4 µM; in [3], 6.31 µM (active); in experiment [6] it was greater than 46 µM; in [7], greater than 46 µM; in experiment [11] it was 10 µM (active); in experiment [12] it was 12.6 µM (active). Besides, the Potency in experiment [13] was 12.6 µM (active). Besides, the values for the activity change, negative = inhibition in experiment [2] and in experiment [4] were -14.7% and -3.98%, respectively. For the same compound, the activity, negative = inhibition in experiment [5] was -1.82%. The Potency entry in experiment [8], in experiment [16], in [9] and in experiment [14] was “inactive” in each case. The outcome in experiment [15] was inactive.
`COc1ncc2nc(C)c(=O)n(CCc3ccccc3)c2n1`: the Potency is greater than 11.4 µM in [1], 2 µM (active) in [3], greater than 9.22 µM in experiment [6] and greater than 46 µM in [7]. The values for the activity change, negative = inhibition in experiment [2] and in experiment [4] were -1.51% and -3.03%, respectively. Further, the activity, negative = inhibition in experiment [5] was -12.2%. The Potency entry in experiment [8], in [9], in [11], in experiment [12], in experiment [13] and in experiment [14] was “inactive” in each case. Moreover, the result in experiment [15] was inactive.
`COCCn1c(=O)c(-c2cn(C)c3ccccc23)nc2cnc(OCc3ccccc3)nc21`: the Potency in [1] is greater than 11.4 µM; in [3], 5.01 µM (active); in experiment [6], greater than 9.22 µM; in experiment [7], greater than 46 µM. Moreover, the results for the activity change, negative = inhibition in [2] and in [4] were -1.93% and -4.76%, respectively. The activity, negative = inhibition in [5] is 23.6%. Moreover, the Potency result in [8], in [9], in experiment [11], in experiment [12], in [13] and in [14] was “inactive” throughout. Besides, the result in experiment [15] was inactive.
For `c1ccc(CNc2ncncc2-c2ccc3c(c2)OCO3)cc1`, the Potency in [1] was greater than 11.4 µM; in [3], 0.126 µM (active); in experiment [6], greater than 46 µM; in experiment [7], greater than 46 µM; in [17], 0.501 µM (active); in [10], 0.501 µM (active). The Potency in experiment [11] is 6.31 µM (active); in [12] it was 7.08 µM (active); in [13] it was 2.51 µM (active). The activity change, negative = inhibition in [2] was -23.4%; in experiment [4] it was 7.28%. Further, the activity, negative = inhibition in [5] was -0.121%. Besides, the Potency result in experiment [8], in experiment [9] and in experiment [14] was “inactive” each time. In experiment [15], the result was inactive.
